The full list was thinned out, with hits kept by preference.
Dicer processing – inhibitors of Dicer pre-microRNA processing, primary screen, biochemical, cat-ELCCA, chemiluminescence; cat-ELCCA pre-miR-21 Dicer processing; stronger effect = higher value; 47,000 tested, 6% active; Endoribonuclease Dicer (Homo sapiens), Q9UPY3; z-score at 25 µM; AID 1347074, 2019; in the data active = z-score above about 3, passing the limit was not always enough;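 also: plate controls were vehicle for no effect and no enzyme for full effect; higher signal means more uncleaved substrate so more Dicer inhibition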
* marks the source's active call; other numbers are inactive results.

SMILES	Dicer processing
Cc1ccc(NC(=S)/N=C(\N)C(C)C)cc1	-0.11
Cc1ccc(-c2n[nH]c(S(C)(=O)=O)c2C#N)cc1	-2.11
O=c1c(=O)n2c(nn1CN1CCOCC1)sc1ccccc12	4.32*
COc1ccc(OC)c(S(=O)(=O)/N=C(\Nc2cc(C(F)(F)F)cc(C(F)(F)F)c2)SC)c1	0.4
N#Cc1cnn(-c2ncnc3c2cnn3-c2ccccc2)c1N	-1.05
O=C(Nc1nc2n(n1)C(c1ccc(Cl)cc1)C=C(c1ccccc1)N2)c1cccs1 (centres undefined)	1.63
CC(=O)Nc1nc2c(s1)Cc1ccccc1-2	-1.3
Cc1c(CN2CCC(C(=O)c3ccc(F)cc3)CC2)sc2ccccc12	9.09
NC(=S)CS(=O)(=O)Cc1ccco1	16.1
CCCOc1ccc(C2c3c(oc4ccccc4c3=O)C(=O)N2c2nnc(C)s2)cc1OCC (centres undefined)	-0.5
COC(=O)c1ccc(Cn2nc([N+](=O)[O-])cc2C)cc1	0.16
C/C(=N\NC(=S)NC1CC2C=CC1C2)c1ccccc1OCC(=O)O (centres undefined)	1.72
Cc1nc(C(F)(F)F)nc(Sc2ccccc2Cl)c1Oc1ccccc1	-1.19
CCc1ccc(-c2csc(Nc3ccc(S(N)(=O)=O)cc3)n2)cc1	7.5
Cc1cccc(C(=O)Nc2cc(F)c(Br)cc2F)c1C	0.81
CCc1cc(C)cc(OCC(O)Cn2c[n+](C)c3ccccc32)c1 (centres undefined)	-1.05
CC(C)(C)OC(=O)NC(COCc1ccccc1)C(N)=O (centres undefined)	-0.63
CC1=C(C(=O)OC2CCCCC2)C(c2coc3ccc(C)cc3c2=O)C2=C(CCCC2=O)N1 (centres undefined)	3.24*
OCCN1CCN(c2ncnc3sc4c(c23)CCCC4)CC1	4.45*
COc1ccc(SCCC(=O)NNS(=O)(=O)c2ccc(-c3ccccn3)s2)cc1	-1.68
Cc1ccc(C2=NN(C(=O)CCCC(=O)O)C(c3ccc(Br)cc3)C2)cc1 (centres undefined)	-0.46
Cc1ccc2c(C)nc(NC3=NCN(Cc4ccccc4)CN3)nc2c1	-0.01
S=C1CC(c2ccccc2)Sc2ccccc2N1 (centres undefined)	0.9
CCOc1ccc2[nH]c(C3C(=O)c4ccccc4C3=O)cc(=O)c2c1	-0.57
COc1nc(Nc2ccccc2)nc(OC)n1	-1.58
SMILES	Dicer processing
CC(C)(C)C(=O)C(C#N)=C1SCCCS1	-1.82
Cc1csc(NS(=O)(=O)c2ccccc2)n1	-0.02
S=c1[nH]nc(NCCc2ccc(Cl)cc2)s1	3.32*
CCCN1C(=O)C2(/C(=C(/O)c3ccc(F)cc3)C(=O)C(=O)N2CCN(C)C)c2ccccc21 (centres undefined)	2.28
CS(=O)(=O)c1ccc2nc(NC(=O)CCCC(=O)O)sc2c1	0.15
Cc1[nH]c(=O)c(-c2ccccc2)c(O)c1C#N	0.41
NC1=NC(=O)CC(C(=O)Nc2ccc(Oc3ccc(Cl)cc3)cc2)S1 (centres undefined)	0.62
O=C(CCc1ccccc1)NNc1ccccc1C(F)(F)F	-1.64
CCOC(=O)c1cc(C)nc(N2CCCCC2)c1C#N	0.2
O=c1[nH]c(C2CC2)nc2c1CSCC2	1.32
O=C(N1CCCCC1)N1c2ccccc2CC(N2CCCCC2)c2ccccc21 (centres undefined)	2.14
Cc1csc2sc(-c3ccnc(SCC(=O)NC(C)C)n3)c(C)c12	-0.72
O=S(=O)(Nc1ccccc1N1CCCCC1)c1ccc(C(F)(F)F)cc1	3.28*
O=S(=O)(c1ccc(F)cc1)N1CCC(Cc2ccccc2)CC1	0.45
CN1CCc2c(sc3nc(SCC(=O)c4ccccc4)nc(SCC(=O)c4ccccc4)c23)C1	-4.63
Clc1ccc2nc3c(nc2c1)Nc1ccccc1S3	0.76
COc1ccc(C2CC(c3cc(Cl)ccc3O)=NN2)cc1 (centres undefined)	5.77*
O=C(CC1CC(=O)Oc2ccccc21)Nc1nccs1 (centres undefined)	3.83*
Cc1ccc(CN2C(=O)C(=O)c3cc(Cl)ccc32)cc1	0.39
Cc1cccc(-c2nnc(N)s2)c1	4.38*
Fc1ccc(-c2cn3cc(Cc4ccc(Br)cc4)sc3n2)cc1	3.42*
CC(C)NC(=O)c1cnn2c1NC(c1ccc(Br)cc1)CC2C(F)(F)F (centres undefined)	5.83*
CCOC(=O)c1cnc(NNC(=O)c2ccc(F)cc2)nc1C(F)(F)F	1.14
COC(=O)C1=C(C)N=C2SCCC(=O)N2C1c1ccc(C(C)(C)C)cc1 (centres undefined)	0.32
Cn1nccc1NC(=S)Nc1ccc(Cl)cc1	4.01*
SMILES	Dicer processing
C=C(C)CSc1nnc2c3sc4nc(N5CCOCC5)c5c(c4c3ncn12)CC(C)(C)OC5	3.25*
O=[N+]([O-])c1cc(C2SCCS2)ccc1SC1CCCCC1	0.38
Cn1nc(C(F)(F)F)cc1OS(=O)(=O)c1ccc(Cl)cc1Cl	-0.08
CC(C)(C)c1ccc(C(=O)Nc2nc3ccccc3c(=O)s2)cc1	0.09
CCOC(=O)c1cnc(O/N=C/c2ccc(Cl)cc2Cl)nc1C(F)(F)F	-2.68
S=c1[nH]c(-c2ccc(Cl)cc2)cn1-c1ccccc1	0.46
CCc1ccc(C2C(C#N)=C(N)Oc3n[nH]c(-c4ccccc4)c32)cc1 (centres undefined)	-3.74
CCOC(=O)c1sc(NC(=O)C(F)(F)F)c(C(=O)OCC)c1C	-2.6
Cc1nc2c(=O)n(-c3c(Cl)cccc3Cl)nc(C)c2s1	0.27
Cc1cnc(NS(=O)(=O)c2ccccc2)c(Br)c1	-0.02
Cc1cc(S(=O)(=O)Nc2cccc(F)c2)c(C)c(S(=O)(=O)c2ccccc2)c1	1.8
CC(C)c1ccc(N2CC(C(=O)O)CC2=O)cc1 (centres undefined)	7.63
Cc1nc2ccccn2c1-c1csc(Nc2ccc(S(N)(=O)=O)cc2)n1	4.29*
CSc1nc2cc(-c3ccc(Cl)cc3)nn2c(N)c1S(=O)(=O)c1ccc(Cl)cc1	-0.95
O=C(O)CCCC(=O)N1CCc2c([nH]c3ccccc23)C1C(F)(F)F (centres undefined)	-0.64
O=C1c2cccnc2C(=O)N1c1cccc(-c2nc3ccccc3o2)c1	2.66
Cn1c(-c2ccccc2)cnc1NCc1ccccc1O	1.93
COc1cc(/C=N/c2nccs2)ccc1O	3.08*
CCOC(=O)N1c2ccccc2Sc2ccccc21	0.27
CCOC(=O)c1c(NC(=O)Nc2cccc(Cl)c2)sc2c1CCC(C)C2 (centres undefined)	-0.47
Cc1ccc(C(=O)n2nc(C)c(Sc3ccc(C(F)(F)F)cn3)c2C)cc1	-3.46
O=C(c1cccnc1)N(c1ccc2oc(=O)sc2c1)S(=O)(=O)c1cccs1	6.07*
CCO/C=C(\C#N)S(=O)(=O)c1ccc(Cl)cc1	1.74
COc1cc(CN2CCN(Cc3ccc4c(c3)OCO4)CC2)cc(OC)c1	-0.86
Cc1cccc(NC(c2ccc(F)cc2)c2ccc3cccnc3c2O)n1 (centres undefined)	8.89*
SMILES	Dicer processing
CC(C)(C)c1ccc(COc2ncnc3cc(Cl)ccc23)cc1	-1.01
CC(=O)Nc1ccc(NCN2C(=O)c3ccccc3C2=O)cc1	-0.7
COc1ccc(C2Oc3c(OC)cccc3C3CC(c4ccccc4O)=NN32)cc1OC (centres undefined)	-0.41
CCN(CC)CC(=O)Nc1c(C#N)cnn1-c1ccccc1	4.72*
COc1ccc(-c2nc3n(n2)C(c2cccnc2)C2=C(CCCC2=O)N3)cc1 (centres undefined)	1.9
CCCCN(c1nc(C)cc(OC)n1)S(=O)(=O)c1ccc(C)cc1	0.7
CC1CCN(c2nc3ccccc3nc2SCC(=O)NCC2CCCO2)CC1 (centres undefined)	1.64
COC(=O)c1sccc1-c1ccc(C2C3=C(CCCC3=O)NC3=C2C(=O)CCC3)o1	0.31
COc1ccc(OC)c(C2Nc3ccc4ccccc4c3C3=C2C(=O)CC(C)(C)C3)c1 (centres undefined)	1.91
CC1CCc2c(sc3[nH]c(=O)n(-c4cccc(Cl)c4)c(=O)c23)C1 (centres undefined)	0.48

Screening data as filed in PubChem.
